About 83,000 compounds went through this panel and 20% of them were active in at least one assay; those are over-represented in the sample as a whole.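 Method: cells in 96-well plates; compound added at one concentration; 48 h incubation; percent growth measured; values under 10 scored active.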 Values without a mark were called inactive. Calls of active or inactive are those of the source.
Test system: A498 renal
Assay: NCI-60 one-dose screen, 48 h (100 = growth as untreated, 0 = no growth, -100 = all killed)
Conditions: 10 µM unless noted
Experimental: Growth inhibition of the A498 human tumor cell line is measured as a screen for anti-cancer activity. Cells are grown in 96 well plates and exposed to the test compound for 48 hours. Compounds are tested at a single concentration, which is 10^-5 M for most compounds. The reported endpoint is percent growth (GI% or GIPRCNT), where numbers from 0 - 100% represent growth inhibition, and numbers from -100% - 0 represent cell death. For example, a value of 40 represents 60% growth inhibition. A value of 0 means no net growth occurred over the course of the experiment. A value of -40 indicates 40% of cells at the beginning of the experiment died by the end of the experiment. A value of -100 means all cells are dead at the end of the experiment.
NCI-60 Human Tumor Cell Lines Screen was performed using the standard one-dose NCI protocol, which is described in more detail at https://dtp.cancer.gov/discovery_development/nci-60/default.htm.
Compounds with GIPRCNT values below 10 were considered active. Activity score was based on GIPRCNT using the following formula: […]
Score is 0 for GIPRCNT values of 100 or above, 50 for GIPRCNT values of 0, and 100 for GIPRCNT values of -100.

| SMILES | growth |
| --- | --- |
| CC(CN)[C@@H]1CC[C@]2(CO)CC[C@]3(C)[C@H](CC[C@@H]4[C@@]5(C)CCC(N)C(C)(C)[C@@H]5CC[C@]43C)[C@@H]12 (stereo not given in full) | 92.2% |
| N#Cc1c(-c2ccccc2)cc(-c2ccccc2)n(CCCC(=O)NO)c1=O | -6.11% (active) |
| C#CC#CC#CC#CC#CC#CC#CC#CC[C@H]1OC[C@H](COC(=O)O[C@@H](C(=O)O[C@H]2C[C@@]3(O)[C@@H](OC(=O)c4ccccc4)[C@@H]4[C@]5(OC(C)=O)CO[C@@H]5C[C@H](O)[C@@]4(C)C(=O)[C@H](OC(C)=O)C(=C2C)C3(C)C)[C@@H](NC(=O)c2ccccc2)c2ccccc2)O1 | 50.2% |
| NC(=S)N/N=C/c1cn(-c2ccccc2)nc1-c1cc2ccccc2oc1=O | -6.2% (active) |
| CCN(CC)CCNC(=O)c1ccc(-c2nc3ccc4[nH]ncc4c3c3c2CCCC3)cc1 | 16.9% |
| Cc1cc(C(=O)Nc2cc(Nc3ncccc3-c3ncnc4nc[nH]c34)ccc2F)cc(C(F)(F)F)c1 | -26.9% (active) |
| C=C1C(=O)O[C@H]2[C@H]1CC/C(COC(=O)NCCCCCCCCNC(=O)OC/C1=C/CC[C@@]3(C)O[C@H]3[C@H]3OC(=O)C(=C)[C@@H]3CC1)=C\CC[C@@]1(C)O[C@@H]21 | -88.7% (active) |
| CCn1cc(CNc2ccc(C(=O)Nc3cc4cc(OC)c(OC)cc4c(C)n3)cc2)c(C)n1 | 93.6% |
| COc1ccc(C2=Nc3c(N)ncnc3NC(c3cccc(Nc4ccnc5cc(C(F)(F)F)ccc45)c3)C2)cc1 (stereo not given) | 65.2% |
| CCCCCCCC/C=C\CCCCCCCCOc1ccc(CC(=O)NCC[N+](C)(C)C)cc1 | 68.9% |
| Nc1c(C(=O)O)cc(Cl)cc1[N+](=O)[O-] | 100% |
| Cc1cc2oc(=O)cc(CP(=O)(O)O)c2cc1O | 80.8% |
| COc1cc(/C=N/Nc2ccccc2F)cc(OC)c1OC | 92.8% |
| O=C(O)c1cccc(N/C=C/C(=O)c2cc3cc(Br)ccc3oc2=O)c1 | 92.5% |
| CSCCC(NC(=O)c1ccccc1)C(=O)N/N=C1\S/C(=C/c2ccc(Cl)cc2)C(=O)N1C (stereo not given) | 103% |
| O=C(c1ccc(Cl)cc1Cl)N1c2ccccc2Sc2ccccc21 | 68.9% |
| COc1ccc(C2=Nc3c/c(=C\c4c(O)[nH]c5cc(Cl)ccc45)ccc3=N2)cc1 | 68.5% |
| O=C(O)C1CN(c2cccc(Cl)c2)N(c2cccc(Cl)c2)C1=O (stereo not given) | 110% |
| O=P(O)(O)OCC1OC(n2cnc3c(NCc4ccccc4)ncnc32)C(O)C1O (stereo not given) | -11.5% (active) |
| C=CCN=C(N)SCCCCCCSC(N)=NCC=C | 79.3% |

| SMILES | growth |
| --- | --- |
| COP(=O)(OC)c1nnn(-c2cccc([N+](=O)[O-])c2)c1C | 101% |
| COc1cc2c(c(OC)c1OC)C(=O)CC(c1cccc(NC(=O)c3ccccc3Br)c1)O2 (stereo not given) | 75.9% |
| C=C1C(=O)O[C@H]2[C@H]1CC/C(COC(=O)/C=C\C(=O)NCc1ccc(Cn3c(=O)sn(-c4ccccc4)c3=O)cc1)=C\CC[C@@]1(C)O[C@@H]21 | 91.2% |
| CN1CCN(Cc2ccc(NC(=O)c3cncc(C#Cc4cnn5ccccc45)c3)cc2C(F)(F)F)CC1 | -11.7% (active) |
| Cc1ccc2[nH]c(=O)c3c(c2c1)OC(N)=C(C#N)C31C(=O)c2cccc3cccc1c23 (stereo not given) | 107% |
| CC1=NN(c2ccc(Cl)cc2)CC1(C)N=O (stereo not given) | 101% |
| COc1cc2c(c(OC)c1OC)C(=O)N[C@@H]1[C@@H](O)[C@@H](O)[C@H](O)C[C@@H]21 | 112% |
| Oc1c(I)cc(-c2nc3ccccc3s2)cc1CN(Cc1ccccn1)Cc1ccccn1 | 18.1% |
| COc1cccc(NC(=O)c2cccc(C3CCc4c(cc(OC)c(OC)c4OC)O3)c2)c1 (stereo not given) | 30.2% |
| COc1cc(C(=O)/C=C/c2c(-c3cccs3)nc3ccccn23)cc(OC)c1OC | -21.8% (active) |
| COc1ccc(C/C(C)=C(/c2ccc(OCCN3CCCCCC3)cc2)c2ccc(OC(=O)NCc3ccccc3)cc2)cc1 | 97.3% |
| O=C(Nc1ccccc1O)c1ccccc1Nc1ccnc(C(F)(F)F)c1 | 145% |
| O=C1NC(=C(Cl)Cl)/C(=N/S(=O)(=O)NCCc2c[nH]c3ccccc23)N1 | 71.5% |
| CC(=O)N/C(=C1/OC(C(O)C(O)C(O)CO)CN1C)[P+](c1ccccc1)(c1ccccc1)c1ccccc1 (stereo not given) | 120% |
| CC(O)c1ncc(/C=C2\SC(=S)N(Cc3ccccc3)C2=O)s1 (stereo not given) | 100% |
| CC(/C=C1\SC(=S)N(CC(=O)NC(Cc2c[nH]c3ccccc23)C(=O)O)C1=O)=C\c1ccccc1 (stereo not given) | 107% |
| C[C@@H]1CC[C@@]2(OC1)O[C@H]1C[C@H]3[C@@H]4CC=C5C[C@@H](O[C@@H]6O[C@H](CO)[C@@H](O[C@@H]7O[C@@H](CO)[C@H](O)[C@H]7O)[C@H](O)[C@H]6O[C@@H]6O[C@@H](C)[C@H](O)[C@@H](O)[C@H]6O)CC[C@]5(C)[C@H]4CC[C@]3(C)[C@H]1[C@@H]2C | -95.6% (active) |
| CCN1C(=O)N(CC)C2C1NN=C1SCC(=O)N12 (stereo not given) | 112% |
| CCN1C(=O)N(CC)C2C1NN=c1s/c(=C3\C(=O)N(CCc4ccccc4)c4ccccc43)c(=O)n12 (stereo not given) | -3.18% (active) |
| Cc1[nH]c(C(=O)Nc2ccc(C(N)=O)cc2NC(C)C)c(Cl)c1Cl | 69.7% |
